# Residue numbers refer to the chain shown, from its start.
# Columns and labels:
# Assay in all cases: PBM; 200 nM protein, PBS
# Conditions in all cases: dsDNA, one strand shown
# PAX4 [1] = target: T1, PAX4 (Homo sapiens, UniProt O43316 9-242, R200K)
# T1 sequence: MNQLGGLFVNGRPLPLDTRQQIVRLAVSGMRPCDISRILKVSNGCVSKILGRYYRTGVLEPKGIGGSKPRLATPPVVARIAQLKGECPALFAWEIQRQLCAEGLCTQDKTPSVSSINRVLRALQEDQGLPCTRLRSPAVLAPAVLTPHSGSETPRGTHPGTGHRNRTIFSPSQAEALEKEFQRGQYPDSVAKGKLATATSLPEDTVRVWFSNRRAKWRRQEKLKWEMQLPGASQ
# PAX4 [2] = target: T2, PAX4 (Homo sapiens, UniProt O43316 9-242)
# T2 sequence: T1 sequence with K192R
# PAX4 [3] = target: T3, PAX4 (Homo sapiens, UniProt O43316 9-242, R200Q)
# T3 sequence: T1 sequence with K192Q
# PAX4 [4] = target: T4, PAX4 (Homo sapiens, UniProt O43316 9-242, R227W)
# T4 sequence: T1 sequence with K192R, R219W
# PRRX1 [5] = target: PRRX1 (Homo sapiens, UniProt P54821 80-166, F113S)
# Chain of PRRX1 (Homo sapiens, UniProt P54821 80-166, F113S) (P54821 80-166 F113S): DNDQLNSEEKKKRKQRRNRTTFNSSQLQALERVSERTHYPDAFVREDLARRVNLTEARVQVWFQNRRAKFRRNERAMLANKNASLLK
# HOXB6 [6] = target: HOXB6 (Homo sapiens, UniProt P17509 132-218, K202E)
# Chain of HOXB6 (Homo sapiens, UniProt P17509 132-218, K202E) (P17509 132-218 K202E): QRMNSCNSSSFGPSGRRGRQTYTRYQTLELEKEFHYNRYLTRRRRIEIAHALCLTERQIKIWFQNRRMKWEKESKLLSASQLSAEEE
# HOXA2 [7] = target: HOXA2 (Homo sapiens, UniProt O43364 129-215, R185T)
# Chain of HOXA2 (Homo sapiens, UniProt O43364 129-215, R185T) (O43364 129-215 R185T): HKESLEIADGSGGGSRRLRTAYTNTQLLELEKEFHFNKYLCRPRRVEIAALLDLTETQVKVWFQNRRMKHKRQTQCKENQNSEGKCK
# HOXA2 [8] = target: HOXA2 (Homo sapiens, UniProt O43364 129-215, R185K)
# Chain of HOXA2 (Homo sapiens, UniProt O43364 129-215, R185K) (O43364 129-215 R185K): as the sequence (O43364 129-215 R185T) above, with T57K counted along it
# PROP1 [9] = target: PROP1 (Homo sapiens, UniProt O75360 56-141)
# Chain of PROP1 (Homo sapiens, UniProt O75360 56-141) (O75360 56-141): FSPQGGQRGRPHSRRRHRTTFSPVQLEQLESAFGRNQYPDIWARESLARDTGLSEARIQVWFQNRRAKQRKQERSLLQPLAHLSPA
# PROP1 [10] = target: PROP1 (Homo sapiens, UniProt O75360 56-141, R99H)
# Chain of PROP1 (Homo sapiens, UniProt O75360 56-141, R99H) (O75360 56-141 R99H): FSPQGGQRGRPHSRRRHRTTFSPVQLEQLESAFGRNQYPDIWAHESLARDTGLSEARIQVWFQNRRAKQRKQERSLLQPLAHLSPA
# PROP1 [11] = target: PROP1 (Homo sapiens, UniProt O75360 56-141, F88S)
# Chain of PROP1 (Homo sapiens, UniProt O75360 56-141, F88S) (O75360 56-141 F88S): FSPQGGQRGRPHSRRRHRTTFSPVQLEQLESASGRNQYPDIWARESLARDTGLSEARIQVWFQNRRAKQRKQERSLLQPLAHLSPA
# HOXA2 [12] = target: HOXA2 (Homo sapiens, UniProt O43364 129-215, Y150S)
# Chain of HOXA2 (Homo sapiens, UniProt O43364 129-215, Y150S) (O43364 129-215 Y150S): as the sequence (O43364 129-215 R185T) above, with Y22S, T57R counted along it
# PRRX1 [13] = target: PRRX1 (Homo sapiens, UniProt P54821 80-166)
# Chain of PRRX1 (Homo sapiens, UniProt P54821 80-166) (P54821 80-166): as the sequence (P54821 80-166 F113S) above, with S34F counted along it
# HOXA2 [14] = target: HOXA2 (Homo sapiens, UniProt O43364 129-215)
# Chain of HOXA2 (Homo sapiens, UniProt O43364 129-215) (O43364 129-215): as the sequence (O43364 129-215 R185T) above, with T57R counted along it
# HOXB6 [15] = target: HOXB6 (Homo sapiens, UniProt P17509 132-218)
# Chain of HOXB6 (Homo sapiens, UniProt P17509 132-218) (P17509 132-218): as the sequence (P17509 132-218 K202E) above, with E71K counted along it
# PAX4 [16] = target: T5, PAX4 (Homo sapiens, UniProt O43316 9-242, F177V)
# T5 sequence: T1 sequence with F169V, K192R
# PAX4 [17] = target: T6, PAX4 (Homo sapiens, UniProt O43316 9-242, F177Y)
# T6 sequence: T1 sequence with F169Y, K192R
sequence,measurement,setting,value
TAGTATAA,binding signal,PAX4 [1],"10.7 upbm affinity estimate (log intensity, higher = more binding, comparable within an allelic series)"
same,binding signal,PAX4 [2],"10.8 upbm affinity estimate (log intensity, higher = more binding, comparable within an allelic series)"
same,binding signal,PAX4 [3],"10.8 upbm affinity estimate (log intensity, higher = more binding, comparable within an allelic series)"
same,binding signal,PAX4 [4],"10.5 upbm affinity estimate (log intensity, higher = more binding, comparable within an allelic series)"
AGCCTGAG,binding signal,PRRX1 [5],"9.28 upbm affinity estimate (log intensity, higher = more binding, comparable within an allelic series)"
same,binding signal,HOXB6 [6],"8.98 upbm affinity estimate (log intensity, higher = more binding, comparable within an allelic series)"
same,binding signal,HOXA2 [7],"7.3 upbm affinity estimate (log intensity, higher = more binding, comparable within an allelic series)"
same,binding signal,HOXA2 [8],"10.4 upbm affinity estimate (log intensity, higher = more binding, comparable within an allelic series)"
same,binding signal,PROP1 [9],"6.61 upbm affinity estimate (log intensity, higher = more binding, comparable within an allelic series)"
same,binding signal,PROP1 [10],"6.62 upbm affinity estimate (log intensity, higher = more binding, comparable within an allelic series)"
same,binding signal,PROP1 [11],"6.73 upbm affinity estimate (log intensity, higher = more binding, comparable within an allelic series)"
same,binding signal,HOXA2 [12],"10.5 upbm affinity estimate (log intensity, higher = more binding, comparable within an allelic series)"
same,binding signal,PRRX1 [13],"9.12 upbm affinity estimate (log intensity, higher = more binding, comparable within an allelic series)"
same,binding signal,HOXA2 [14],"7.33 upbm affinity estimate (log intensity, higher = more binding, comparable within an allelic series)"
same,binding signal,HOXB6 [15],"8.88 upbm affinity estimate (log intensity, higher = more binding, comparable within an allelic series)"
GATATTAA,binding signal,PAX4 [1],"11.2 upbm affinity estimate (log intensity, higher = more binding, comparable within an allelic series)"
same,binding signal,PAX4 [2],"11.5 upbm affinity estimate (log intensity, higher = more binding, comparable within an allelic series)"
same,binding signal,PAX4 [3],"11.2 upbm affinity estimate (log intensity, higher = more binding, comparable within an allelic series)"
same,binding signal,PAX4 [16],"10.3 upbm affinity estimate (log intensity, higher = more binding, comparable within an allelic series)"
same,binding signal,PAX4 [17],"10.5 upbm affinity estimate (log intensity, higher = more binding, comparable within an allelic series)"
same,binding signal,PAX4 [4],"10.6 upbm affinity estimate (log intensity, higher = more binding, comparable within an allelic series)"
ACGAATTA,binding signal,PAX4 [1],"11.6 upbm affinity estimate (log intensity, higher = more binding, comparable within an allelic series)"
same,binding signal,PAX4 [2],"12.1 upbm affinity estimate (log intensity, higher = more binding, comparable within an allelic series)"
same,binding signal,PAX4 [3],"11.7 upbm affinity estimate (log intensity, higher = more binding, comparable within an allelic series)"
same,binding signal,PAX4 [16],"10.3 upbm affinity estimate (log intensity, higher = more binding, comparable within an allelic series)"
same,binding signal,PAX4 [17],"11 upbm affinity estimate (log intensity, higher = more binding, comparable within an allelic series)"
same,binding signal,PAX4 [4],"10.8 upbm affinity estimate (log intensity, higher = more binding, comparable within an allelic series)"
TATTTTAA,binding signal,PAX4 [1],"11 upbm affinity estimate (log intensity, higher = more binding, comparable within an allelic series)"
same,binding signal,PAX4 [2],"11.2 upbm affinity estimate (log intensity, higher = more binding, comparable within an allelic series)"
same,binding signal,PAX4 [3],"11 upbm affinity estimate (log intensity, higher = more binding, comparable within an allelic series)"
same,binding signal,PAX4 [17],"10.6 upbm affinity estimate (log intensity, higher = more binding, comparable within an allelic series)"
same,binding signal,PAX4 [4],"10.6 upbm affinity estimate (log intensity, higher = more binding, comparable within an allelic series)"
GAGCTCGC,binding signal,PAX4 [1],"9.35 upbm affinity estimate (log intensity, higher = more binding, comparable within an allelic series)"
same,binding signal,PAX4 [2],"9.28 upbm affinity estimate (log intensity, higher = more binding, comparable within an allelic series)"
same,binding signal,PAX4 [3],"9.32 upbm affinity estimate (log intensity, higher = more binding, comparable within an allelic series)"
same,binding signal,PAX4 [16],"9.23 upbm affinity estimate (log intensity, higher = more binding, comparable within an allelic series)"
same,binding signal,PAX4 [17],"9.12 upbm affinity estimate (log intensity, higher = more binding, comparable within an allelic series)"
same,binding signal,PAX4 [4],"9.26 upbm affinity estimate (log intensity, higher = more binding, comparable within an allelic series)"
ATGTATTA,binding signal,PAX4 [1],"11.5 upbm affinity estimate (log intensity, higher = more binding, comparable within an allelic series)"
same,binding signal,PAX4 [2],"11.8 upbm affinity estimate (log intensity, higher = more binding, comparable within an allelic series)"
same,binding signal,PAX4 [3],"11.4 upbm affinity estimate (log intensity, higher = more binding, comparable within an allelic series)"
same,binding signal,PAX4 [16],"10.8 upbm affinity estimate (log intensity, higher = more binding, comparable within an allelic series)"
same,binding signal,PAX4 [17],"11 upbm affinity estimate (log intensity, higher = more binding, comparable within an allelic series)"
same,binding signal,PAX4 [4],"11 upbm affinity estimate (log intensity, higher = more binding, comparable within an allelic series)"
AAATTAAG,binding signal,PAX4 [1],"11.5 upbm affinity estimate (log intensity, higher = more binding, comparable within an allelic series)"
same,binding signal,PAX4 [2],"12.1 upbm affinity estimate (log intensity, higher = more binding, comparable within an allelic series)"
same,binding signal,PAX4 [3],"11.8 upbm affinity estimate (log intensity, higher = more binding, comparable within an allelic series)"
same,binding signal,PAX4 [16],"10.4 upbm affinity estimate (log intensity, higher = more binding, comparable within an allelic series)"
same,binding signal,PAX4 [17],"10.8 upbm affinity estimate (log intensity, higher = more binding, comparable within an allelic series)"
same,binding signal,PAX4 [4],"10.8 upbm affinity estimate (log intensity, higher = more binding, comparable within an allelic series)"
ACCGGGGC,binding signal,PAX4 [1],"9.07 upbm affinity estimate (log intensity, higher = more binding, comparable within an allelic series)"
same,binding signal,PAX4 [2],"9.11 upbm affinity estimate (log intensity, higher = more binding, comparable within an allelic series)"
same,binding signal,PAX4 [3],"9.2 upbm affinity estimate (log intensity, higher = more binding, comparable within an allelic series)"
same,binding signal,PAX4 [16],"9.11 upbm affinity estimate (log intensity, higher = more binding, comparable within an allelic series)"
same,binding signal,PAX4 [17],"9.09 upbm affinity estimate (log intensity, higher = more binding, comparable within an allelic series)"
same,binding signal,PAX4 [4],"9.2 upbm affinity estimate (log intensity, higher = more binding, comparable within an allelic series)"
GGAGGCAC,binding signal,PAX4 [1],"9.34 upbm affinity estimate (log intensity, higher = more binding, comparable within an allelic series)"
same,binding signal,PAX4 [2],"9.31 upbm affinity estimate (log intensity, higher = more binding, comparable within an allelic series)"
same,binding signal,PAX4 [3],"9.57 upbm affinity estimate (log intensity, higher = more binding, comparable within an allelic series)"
same,binding signal,PAX4 [16],"9.46 upbm affinity estimate (log intensity, higher = more binding, comparable within an allelic series)"
same,binding signal,PAX4 [17],"9.46 upbm affinity estimate (log intensity, higher = more binding, comparable within an allelic series)"
same,binding signal,PAX4 [4],"9.48 upbm affinity estimate (log intensity, higher = more binding, comparable within an allelic series)"
AGCGCCGC,binding signal,PAX4 [1],"9.3 upbm affinity estimate (log intensity, higher = more binding, comparable within an allelic series)"
same,binding signal,PAX4 [2],"9.34 upbm affinity estimate (log intensity, higher = more binding, comparable within an allelic series)"
same,binding signal,PAX4 [3],"9.35 upbm affinity estimate (log intensity, higher = more binding, comparable within an allelic series)"
same,binding signal,PAX4 [16],"9.22 upbm affinity estimate (log intensity, higher = more binding, comparable within an allelic series)"
same,binding signal,PAX4 [17],"9.31 upbm affinity estimate (log intensity, higher = more binding, comparable within an allelic series)"
same,binding signal,PAX4 [4],"9.31 upbm affinity estimate (log intensity, higher = more binding, comparable within an allelic series)"

# Source: PMC11006913
